# From ChEMBL document CHEMBL1157539, “Thousands of chemical starting points for antimalarial lead identification” (Nature, 2010)
# Tested on: Plasmodium falciparum
# Assay: GSK_TCMDC: Inhibition of Plasmodium falciparum 3D7 in whole red blood cells, using parasite LDH activity as an index of growth. Test compounds present at 2uM
# Type: functional
row,Structure (SMILES),Inhibition [%]
1,Cc1[nH]c2ccc(C#N)cc2c(=O)c1Br,91
2,COc1cccc(O)c1CN1CCC2(CCCN(Cc3ccc(F)cc3)C2)C1 (stereo not given),98
3,O=C(O)C(F)(F)F.OCC1CCN(Cc2ccc(-c3cccc(-c4nc5cc(C(F)(F)F)ccc5[nH]4)c3)cc2)CC1,99
4,CCC(C)CN1C(=O)C(c2ccccc2)(c2ccccc2)N=C1N.O=CO (stereo not given),98
5,CCCC(CCC)n1ccc2c3c(N)nc(N)nc3ccc21.Cl,98
6,COc1cc(C)nc2ccc(NC(=O)Nc3ccc4nc(C)cc(OC)c4c3)cc12,100
7,O=C(C1CCCC1)N1CCOC(CCN2CCC(c3ccccc3)CC2)(c2ccc(Cl)c(Cl)c2)C1 (stereo not given),88
8,COc1ccc(Cn2c(SCc3ccc(C)cc3)nc3cc(OC)c(OC)cc3c2=N)cc1Cl,92
9,CCOc1cc2c(cc1S(=O)(=O)c1ccc(COc3ccc(C(F)(F)F)cc3)cc1)CCN(C)CC2.Cl,87
10,CCOCCCn1c(=N)c(C(=O)NCc2ccc(F)cc2)cc2c(=O)n3cccc(C)c3nc21,100
11,c1ccc2sc(Sc3ncnc4sccc34)nc2c1,100
12,COc1ccc(-c2ccc(NC(=O)c3ccc(C#N)cc3)cc2)cc1CN1CCNCC1.O=C(O)C(F)(F)F,96
13,Cc1cc2ncn(-c3nccc(NCc4ccc(F)c(C)c4)n3)c2cc1C.O=C(O)C(F)(F)F,90
14,COC(=O)c1ccc2nc(-c3cc(-c4cccc(-c5ccccc5)c4)cnc3N)[nH]c2c1,100
15,CC(C)CCn1c(Sc2ccc(C#N)c([N+](=O)[O-])c2)nnc1-c1ccc(Cl)cc1,90
16,CCCc1cc(Cc2cnc(N)nc2N)cc(CC)c1OC.Cl,97
17,O=C(Nc1ccc(Cl)cc1F)NC1CCN(CCCCCNC(=O)C2CC2c2ccc(Cl)c(Cl)c2)CC1 (stereo not given),100
18,CC(=O)N(Cc1nc(-c2cc(Cl)c(Cl)s2)cs1)c1c(C)cccc1C,98
19,CN1CCN(c2nsc3ccc(-c4ccc(OCCN5CCCC5)cc4)cc23)CC1.O=C(O)C(F)(F)F,100
20,CN1CCN(CC(=O)Nc2ccc(-c3cccc(-c4nc5cc(C(F)(F)F)ccc5[nH]4)c3)cc2)CC1,100

row,Structure (SMILES),Inhibition [%]
1,Cc1nc(O)c2c(ccc3ccc(CNc4ccc(C(=O)N[C@@H](CCC(=O)O)C(=O)O)c(F)c4)cc32)n1,96
2,CCn1c(SCc2ccccc2)nc2c1c(=O)[nH]c(=O)n2C,96
3,CCNc1cc(C(=O)N[C@@H](Cc2ccccc2)[C@H](O)CN[C@H](C)c2ccccc2)cc(N2CCCC2=O)c1,97
4,CCc1cc(=O)[nH]c(-n2nc(C)cc2NC(=O)CC(c2ccccc2)c2ccccc2)n1,92
5,OCc1c(Cl)cc(Cl)cc1CNCCCNc1nc2ccccc2[nH]1,100
6,Cc1ccc(Oc2ccc(NC(=O)CNc3ccccc3N3CCCC3=O)cc2)cc1,98
7,Cc1cccc2nc(-c3ccc(-c4ccc(NC(=O)C(=O)c5cccn5C)cc4)cc3)[nH]c12,95
8,CC(=O)Nc1ccc2[nH]cc(C3CCN(CC4CCC(NC(=O)/C=C/c5ccccc5Cl)CC4)CC3)c2n1 (stereo not given),100
9,COc1ccc(CNCc2ccc(-c3ccc(-c4nc5cccc(C)c5[nH]4)s3)cc2)cc1.O=C(O)C(F)(F)F,100
10,NS(=O)(=O)c1cccc(-c2ccc3c(O)ncnc3c2)c1,99
11,O=C(Nc1cccc(CN2CCCN(Cc3cccc(O)c3)CC2)c1)c1ccc2ccccc2c1.O=C(O)C(F)(F)F,97
12,Cc1cc(Nc2cccc(C(F)(F)F)c2)nc(N)n1,98
13,CC(C)C[C@H](NC(=O)c1ccc(OCCN2CCOCC2)cc1)C(=O)N[C@H](/C=N/N1CCNC1=O)CCc1ccccc1,89
14,CCOc1ccc(C2CCN(CCCCNC(=O)c3ccc(NC(=O)c4ccc(Cl)cc4)cc3)CC2)c(OCC)c1.Cl,100
15,CN1CCN(CC(O)CNC(=O)Nc2ccc(Br)cc2)CC1.O=C(O)C(F)(F)F (stereo not given),100
16,Cl.N#Cc1ccc2c(c1)CCN(CCC1CCC(NC(=O)c3ccc(-c4ccccn4)s3)CC1)CC2 (stereo not given),92
17,O=C(C1CC1c1ccccc1)N(Cc1ccc(-c2ccc(CNCCc3ccccc3)cc2)cc1)C1CCNCC1.O=C(O)C(F)(F)F (stereo not given),96
18,COc1cc(Cc2cnc(N)nc2N)cc(OC(C)C)c1OC,91
19,CCc1ccc(C2CCN(CCCCNC(=O)c3ccc(-c4ccc(C(F)(F)F)cc4)cc3)CC2)c(OCCO)c1.Cl,100
20,O=C(O)C(F)(F)F.OC1CCCN(Cc2cccc(-c3ccc(-c4nc5cc(C(F)(F)F)ccc5[nH]4)cc3)c2)C1 (stereo not given),100

# Tested on: Plasmodium falciparum
# Assay: GSK_TCMDC: Inhibition of Plasmodium falciparum Dd2 in whole red blood cells, using parasite LDH activity as an index of growth. Test compounds present at 2uM
# Type: functional
row,Structure (SMILES),Inhibition [%]
1,Cc1[nH]c2ccc(C#N)cc2c(=O)c1Br,61
2,COc1cccc(O)c1CN1CCC2(CCCN(Cc3ccc(F)cc3)C2)C1 (stereo not given),72
3,O=C(O)C(F)(F)F.OCC1CCN(Cc2ccc(-c3cccc(-c4nc5cc(C(F)(F)F)ccc5[nH]4)c3)cc2)CC1,73
4,CCC(C)CN1C(=O)C(c2ccccc2)(c2ccccc2)N=C1N.O=CO (stereo not given),79
5,CCCC(CCC)n1ccc2c3c(N)nc(N)nc3ccc21.Cl,97
6,COc1cc(C)nc2ccc(NC(=O)Nc3ccc4nc(C)cc(OC)c4c3)cc12,83
7,O=C(C1CCCC1)N1CCOC(CCN2CCC(c3ccccc3)CC2)(c2ccc(Cl)c(Cl)c2)C1 (stereo not given),77
8,COc1ccc(Cn2c(SCc3ccc(C)cc3)nc3cc(OC)c(OC)cc3c2=N)cc1Cl,7
9,CCOc1cc2c(cc1S(=O)(=O)c1ccc(COc3ccc(C(F)(F)F)cc3)cc1)CCN(C)CC2.Cl,14
10,CCOCCCn1c(=N)c(C(=O)NCc2ccc(F)cc2)cc2c(=O)n3cccc(C)c3nc21,40
11,c1ccc2sc(Sc3ncnc4sccc34)nc2c1,100
12,COc1ccc(-c2ccc(NC(=O)c3ccc(C#N)cc3)cc2)cc1CN1CCNCC1.O=C(O)C(F)(F)F,42
13,Cc1cc2ncn(-c3nccc(NCc4ccc(F)c(C)c4)n3)c2cc1C.O=C(O)C(F)(F)F,82
14,COC(=O)c1ccc2nc(-c3cc(-c4cccc(-c5ccccc5)c4)cnc3N)[nH]c2c1,61
15,CC(C)CCn1c(Sc2ccc(C#N)c([N+](=O)[O-])c2)nnc1-c1ccc(Cl)cc1,39
16,CCCc1cc(Cc2cnc(N)nc2N)cc(CC)c1OC.Cl,1
17,O=C(Nc1ccc(Cl)cc1F)NC1CCN(CCCCCNC(=O)C2CC2c2ccc(Cl)c(Cl)c2)CC1 (stereo not given),27
18,CC(=O)N(Cc1nc(-c2cc(Cl)c(Cl)s2)cs1)c1c(C)cccc1C,95
19,CN1CCN(c2nsc3ccc(-c4ccc(OCCN5CCCC5)cc4)cc23)CC1.O=C(O)C(F)(F)F,99
20,CN1CCN(CC(=O)Nc2ccc(-c3cccc(-c4nc5cc(C(F)(F)F)ccc5[nH]4)c3)cc2)CC1,93

row,Structure (SMILES),Inhibition [%]
1,Cc1nc(O)c2c(ccc3ccc(CNc4ccc(C(=O)N[C@@H](CCC(=O)O)C(=O)O)c(F)c4)cc32)n1,96
2,CCn1c(SCc2ccccc2)nc2c1c(=O)[nH]c(=O)n2C,30
3,CCNc1cc(C(=O)N[C@@H](Cc2ccccc2)[C@H](O)CN[C@H](C)c2ccccc2)cc(N2CCCC2=O)c1,99
4,CCc1cc(=O)[nH]c(-n2nc(C)cc2NC(=O)CC(c2ccccc2)c2ccccc2)n1,75
5,OCc1c(Cl)cc(Cl)cc1CNCCCNc1nc2ccccc2[nH]1,2
6,Cc1ccc(Oc2ccc(NC(=O)CNc3ccccc3N3CCCC3=O)cc2)cc1,97
7,Cc1cccc2nc(-c3ccc(-c4ccc(NC(=O)C(=O)c5cccn5C)cc4)cc3)[nH]c12,15
8,CC(=O)Nc1ccc2[nH]cc(C3CCN(CC4CCC(NC(=O)/C=C/c5ccccc5Cl)CC4)CC3)c2n1 (stereo not given),79
9,COc1ccc(CNCc2ccc(-c3ccc(-c4nc5cccc(C)c5[nH]4)s3)cc2)cc1.O=C(O)C(F)(F)F,89
10,NS(=O)(=O)c1cccc(-c2ccc3c(O)ncnc3c2)c1,100
11,O=C(Nc1cccc(CN2CCCN(Cc3cccc(O)c3)CC2)c1)c1ccc2ccccc2c1.O=C(O)C(F)(F)F,42
12,Cc1cc(Nc2cccc(C(F)(F)F)c2)nc(N)n1,24
13,CC(C)C[C@H](NC(=O)c1ccc(OCCN2CCOCC2)cc1)C(=O)N[C@H](/C=N/N1CCNC1=O)CCc1ccccc1,94
14,CCOc1ccc(C2CCN(CCCCNC(=O)c3ccc(NC(=O)c4ccc(Cl)cc4)cc3)CC2)c(OCC)c1.Cl,95
15,CN1CCN(CC(O)CNC(=O)Nc2ccc(Br)cc2)CC1.O=C(O)C(F)(F)F (stereo not given),100
16,Cl.N#Cc1ccc2c(c1)CCN(CCC1CCC(NC(=O)c3ccc(-c4ccccn4)s3)CC1)CC2 (stereo not given),9
17,O=C(C1CC1c1ccccc1)N(Cc1ccc(-c2ccc(CNCCc3ccccc3)cc2)cc1)C1CCNCC1.O=C(O)C(F)(F)F (stereo not given),39
18,COc1cc(Cc2cnc(N)nc2N)cc(OC(C)C)c1OC,15
19,CCc1ccc(C2CCN(CCCCNC(=O)c3ccc(-c4ccc(C(F)(F)F)cc4)cc3)CC2)c(OCCO)c1.Cl,69
20,O=C(O)C(F)(F)F.OC1CCCN(Cc2cccc(-c3ccc(-c4nc5cc(C(F)(F)F)ccc5[nH]4)cc3)c2)C1 (stereo not given),91
